The source of these data is PubChem BioAssay (NCATS).

Records with an inconclusive call do not appear. Calls of active or inactive are those of the source. Unless noted, the call rests on the fitted dose curve; in most records, active means well fitted curve in the direction sought with a large enough effect; inconclusive means small, poorly fitted or top-dose-only effect, or another doubt; inactive means no such curve, though single readings can be large; an effect the other way counts as inactive or inconclusive.

Assay [1] is described as follows: Cytotoxicity counterscreen for NFkB agonists and antagonists (AID 624476).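 Further: cells exposed to compound for 48 hours.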 Further: potency means the concentration at half of the fitted maximal effect. A general note: The purpose of a counterscreen is to sort out artefacts and off-target activity.
A short description of assay [2]: qHTS Assay for Identification of Small Molecule Agonists for NFkB Signaling Pathway. (AID 624478). Further: 0% is about no effect. In short, it runs like this:
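NFkB-bla ME-180 cells carry a beta-lactamase reporter. They received compound plus TNF alpha at 10 pM final (its EC50) for 5 h at 37 C. Reporter activity was read as 460/530 nm emission ratio after 2 h LiveBLAzer substrate loading.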

Assay [3] can be described thus: Cell Proliferation Assay against the TMD8 Cell Line (AID 651645).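 Further: cells exposed to compound for 48 h before reading.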 The following applies: TMD8 DLBCL cell line proliferation/viability; at 46.1 µM (top of the series). In short, it runs like this:
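Viability by CellTiter-Glo after 48 h compound exposure of 500 log-phase TMD8 cells per well (RPMI, 5% FBS). Percent activity scaled between DMSO (100%) and 9.2 uM final bortezomib (0%).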

Assay [4] in a line: Cell Proliferation Assay against the HBL1 Cell Line (AID 651646).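 Further: cells exposed to compound for 48 h before reading.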 The following applies: HBL1 DLBCL cells; at 46.1 µM (top of the series). The gist of the method: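 Luminescent ATP read-out (CellTiter-Glo) after 48 h compound exposure of HBL1 cells at 37 °C; percent activity was scaled between DMSO as 100% and 9.2 uM bortezomib (final) as 0%.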
Assay [5] can be described thus: Cell Proliferation Assay against the TMD8 Cell Line (Caspase readout at 8 hrs) (AID 651713). Further: potency means the concentration at half of the fitted maximal effect. The gist of the method: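 TMD8 cells in RPMI plus 5% FBS were treated with compound for 8 h at 37C. Caspase 3/7 activation was read by Caspase-Glo luminescence. Percent activity was scaled from DMSO (0%) to 9.2 uM bortezomib final (100%).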
A short description of assay [6]: qHTS Assay for Identification of Small Molecule Antagonists for NFkB Signaling Pathway. (AID 624479; calls by dose curve;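 further: pathway stimulated with TNF alpha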; further: potency means the concentration at half of the fitted maximal effect). (In general: Quantitative high-throughput screening tests each substance at several concentrations.)
Assay [7] can be described thus: Cell Proliferation Assay against the TMD8 Cell Line (Caspase readout at 16 hrs) (AID 651712). Further: potency means the concentration at half of the fitted maximal effect. The gist of the method: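 Apoptotic response of TMD8 cells was judged from caspase 3/7 activation following a 16 hour compound incubation at 37 °C. Luminescent signal was converted to percent activity, with DMSO set as 0% and 9.2 uM final bortezomib as 100%.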

`C[C@@H](Oc1cc(-c2cnn(C3CCNCC3)c2)cnc1N)c1c(Cl)ccc(F)c1Cl`: in assay [1], the Potency entry is “inactive”. Moreover, in assay [2], the result was inactive. In assay [3], the viability (% of control) is 2.18%. The viability, percent of control in assay [4] was -0.628%. The Potency in assay [5] was 26.4 µM (active).
Take `C=C1C(=CC=C2CCCC3(C)[C@@H]([C@H](C)C=CC=CC(O)(CC)CC)CC[C@@H]23)C[C@@H](O)C[C@@H]1O` (some centres not stated): the results for the Potency in assay [1] and in assay [6] were 23.5 µM (active) and 16.8 µM (active), respectively. Further, the viability (% of control) in assay [3] was found to be 3.4%. Moreover, the viability, percent of control in assay [4] came out at 2.25%.
As for `Cc1ccc(C(=O)Nc2ccc(CN3CCN(C)CC3)c(C(F)(F)F)c2)cc1C#Cc1cnc2cccnn12`, the Potency in assay [1] was 20.9 µM (active); in assay [6], 2.66 µM (active); in assay [7] it was 0.662 µM (active); in assay [5], 23.5 µM (active). In assay [3], the viability (% of control) came out at 1.83%. Further, the viability, percent of control in assay [4] came out at 2.46%.
For the molecule `Cn1c(=O)n(-c2ccc(C(C)(C)C#N)cc2)c2c3cc(-c4cnc5ccccc5c4)ccc3ncc21`, the result in assay [2] was inactive. Further, the Potency entry in assay [6] was “inactive”. Further, the viability (% of control) in assay [3] turned out to be 10.6%. In assay [4], the viability, percent of control amounted to 38.2%. Moreover, the Potency in assay [7] is 20.9 µM (active).
On to `Cc1ccc(C(=O)Nc2cccc(C(F)(F)F)c2)cc1-c1ccc2nc(NCCN3CCOCC3)ncc2c1`, for which the Potency in assay [1] is 20.9 µM (active); in assay [6], 4.73 µM (active); in assay [5], 20.9 µM (active). The call in assay [2] was inactive. Moreover, the viability (% of control) in assay [3] is 0.164%. Also, the viability, percent of control in assay [4] was 0.88%.
Consider `Cc1cn(-c2cc(NC(=O)c3ccc(C)c(Nc4nccc(-c5cccnc5)n4)c3)cc(C(F)(F)F)c2)cn1`, for which the values for the Potency in assay [1] and in assay [6] were 9.35 µM (active) and 2.11 µM (active), respectively. Besides, the outcome in assay [2] was inactive. In addition, the viability (% of control) in assay [3] is 17.5%. Further, the viability, percent of control in assay [4] worked out at 14.5%. For the same molecule, the Potency result in assay [5] was “inactive”.
For the molecule `COC(=O)c1ccc2c(C(=Nc3ccc(N(C)C(=O)CN4CCN(C)CC4)cc3)c3ccccc3)c(O)[nH]c2c1`, the Potency in assay [1] is 23.5 µM (active); in assay [7], 0.469 µM (active); in assay [5] it was 26.4 µM (active). Further, the molecule was called inactive in assay [2]. Also, the viability (% of control) in assay [3] was 1.41%. In addition, the viability, percent of control in assay [4] came out at 2.34%.
`CCOc1cc2ncc(C#N)c(Nc3ccc(F)c(Cl)c3)c2cc1NC(=O)C=CCN(C)C`: the results for the Potency in assay [1], in assay [6] and in assay [5] were 20.9 µM (active), 11.9 µM (active) and 16.6 µM (active), respectively. The molecule was classed as inactive in assay [2]. Also, in assay [3], the viability (% of control) was -0.0881%. Also, in assay [4], the viability, percent of control was found to be 2.39%.
For the molecule `C=CC(=O)Nc1cc2c(Nc3ccc(F)c(Cl)c3)ncnc2cc1OCCCN1CCOCC1`, the Potency in assay [1] was 23.5 µM (active); in assay [6], 16.8 µM (active); in assay [5], 14.8 µM (active). In assay [3], the viability (% of control) stood at 0.581%. Besides, the viability, percent of control in assay [4] came out at 0.769%.
As for `C[C@@]12O[C@@H](C[C@]1(O)CO)n1c3ccccc3c3c4c(c5c6ccccc6n2c5c31)CNC4=O`, the Potency in assay [1] is 3.32 µM (active). Also, in assay [2], the molecule was called inactive. Also, the viability (% of control) in assay [3] was 1.51%. Further, the viability, percent of control in assay [4] is 3.21%.
`Cc1nc2cnc3ccc(C#Cc4cccnc4)cc3c2n1-c1ccc(C(C)(C)C#N)cc1`: the Potency entry in assay [1] is “inactive”. The outcome in assay [2] was inactive. Also, the viability (% of control) in assay [3] was 0.22%. For the same molecule, the viability, percent of control in assay [4] came out at 0.379%. Besides, the Potency in assay [5] is 26.4 µM (active).
On to `C=CCn1c(=O)c2cnc(Nc3ccc(N4CCN(C)CC4)cc3)nc2n1-c1cccc(C(C)(C)O)n1`, for which the Potency in assay [1] was 1.66 µM (active). The outcome in assay [2] was inactive. The viability (% of control) in assay [3] came to 11.5%. Besides, the viability, percent of control in assay [4] is 31.1%.
For `COc1cc(OC2CCN(C)CC2)ccc1Nc1ncc2c(n1)n(C1CCCC1)c(=O)n2C`, the Potency result in assay [1] was “inactive”. In assay [2], the result was inactive. Moreover, in assay [3], the viability (% of control) amounted to 56.7%. In addition, the viability, percent of control in assay [4] came to 38.2%. For the same molecule, the Potency in assay [5] was 10.5 µM (active).
Regarding `C=CC(=O)Nc1cc2c(Nc3ccc(F)c(Cl)c3)ncnc2cc1C#CC(C)(C)N1CCN(C)CC1`, the Potency in assay [1] is 7.43 µM (active); in assay [6], 4.73 µM (active); in assay [5], 5.26 µM (active). In addition, the viability (% of control) in assay [3] was -0.868%. In assay [4], the viability, percent of control was found to be 0.0807%.
Turning to `Cn1cc(-c2[nH]c3cc(NC(=O)[C@H](N)C4CCCCC4)cc4c3c2C=NNC4=O)cn1`, the molecule was called inactive in assay [2]. Also, the Potency entry in assay [6] is “inactive”. For the same molecule, the viability (% of control) in assay [3] stood at 2.55%. The viability, percent of control in assay [4] came to 21.5%. Besides, the Potency in assay [7] is 0.166 µM (active).
Turning to `CN1CCN(c2ccc3nc(-c4c(N)c5c(F)cccc5[nH]c4=O)[nH]c3c2)CC1`, the results for the Potency in assay [1], in assay [6] and in assay [5] were 16.6 µM (active), 0.421 µM (active) and 18.7 µM (active), respectively. Also, in assay [2], the result was inactive. The viability (% of control) in assay [3] was -0.299%. Also, the viability, percent of control in assay [4] worked out at 0.538%.
Consider `CCCCN1CCC(CNC(=O)c2c3n(c4ccccc24)CCCO3)CC1`, for which the Potency entry in assay [1], in assay [6], in assay [7] and in assay [5] was “inactive” each time. Also, the outcome in assay [2] was inactive. Besides, the viability, percent of control in assay [4] is 93.7%.
For the molecule `COc1cc2ncn(-c3cc(OCc4ccccc4C(F)(F)F)c(C(N)=O)s3)c2cc1OC`, the Potency result in assay [1], in assay [6] and in assay [5] was “inactive” each time. Moreover, in assay [2], the molecule was classed as inactive. Besides, the viability (% of control) in assay [3] was determined as 37.6%. Besides, the viability, percent of control in assay [4] is 41.7%.
On to `COc1ccc(OC)c(-c2nnc3ccc(-c4ccc(OC)c(O[C@@H]5CCOC5)c4)nn23)c1`, for which, in assay [1], the Potency result was “inactive”. For the same molecule, the outcome in assay [2] was inactive. In addition, in assay [3], the viability (% of control) turned out to be 15.1%. Further, the viability, percent of control in assay [4] is 42.3%. Moreover, the Potency in assay [7] was 20.9 µM (active).
As for `c1ccc2c(CCNc3ccc(Nc4ccncc4)cc3)c[nH]c2c1`, the Potency result in assay [1] is “inactive”. Also, the figures for the Potency in assay [6] and in assay [7] were 10.6 µM (active) and 23.5 µM (active), respectively. In addition, in assay [3], the viability (% of control) was 3.66%. Further, the viability, percent of control in assay [4] amounted to 22.1%.
In the case of `COCCn1c2c([n+](Cc3cnccn3)c1C)C(=O)c1ccccc1C2=O`, in assay [1], the Potency is 0.0118 µM (active). Further, the result in assay [2] was inactive. For the same molecule, the viability (% of control) in assay [3] was 1.68%. Moreover, in assay [4], the viability, percent of control was determined as 1.98%. For the same molecule, in assay [7], the Potency result was “inactive”.
On to `CC1=C(CO)C(=O)O[C@@H]([C@@H](C)[C@H]2CC[C@H]3[C@@H]4C[C@H]5O[C@]56[C@@H](O)C=CC(=O)[C@]6(C)[C@@H]4CC[C@]23C)C1`, for which the Potency is 3.32 µM (active) in assay [1] and 1.49 µM (active) in assay [6]. Further, the viability (% of control) in assay [3] turned out to be 0.616%. The viability, percent of control in assay [4] was found to be 1.69%. Further, the Potency result in assay [7] and in assay [5] was “inactive” throughout.
Take `CS(=O)(=O)N1CCN(Cc2cc3nc(-c4cccc5[nH]ncc45)nc(N4CCOCC4)c3s2)CC1`: the outcome in assay [2] was inactive.
In the case of `CC1(C)CCC(c2ccc(Cl)cc2)=C(CN2CCN(c3ccc(C(=O)NS(=O)(=O)c4ccc(N[C@H](CCN5CCOCC5)CSc5ccccc5)c(S(=O)(=O)C(F)(F)F)c4)cc3)CC2)C1`, the Potency was 4.18 µM (active) in assay [1], 14.9 µM (active) in assay [6] and 29.6 µM (active) in assay [5]. For the same molecule, the molecule was classed as inactive in assay [2]. Further, the viability (% of control) in assay [3] is 1.35%. The viability, percent of control in assay [4] was determined as 3.35%.
As to `Clc1ccc2ncc(-c3cccc(NC4CNC4)n3)n2c1`, the call in assay [2] was inactive. The Potency in assay [6] is 6.68 µM (active). Also, the viability (% of control) in assay [3] was found to be 1.46%. For the same molecule, the viability, percent of control in assay [4] turned out to be 34.2%.
